8 molecules from PubChem BioAssay (NCI) can be followed below.

About 83,000 compounds went through this panel and 20% of them were active in at least one assay; those are over-represented in the sample as a whole.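 Single-dose data. Exposure time 48 hours. Values below 10 considered active.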 A number with no mark means an inactive call. Active and inactive are the calls of the source.

What all share (assay): NCI-60 one-dose screen, 48 h (100 = growth as untreated, 0 = no growth, -100 = all killed)
One assay concerns NCI-H23 lung. As to conditions: 10 µM unless noted.
A further assay has as its system NCI-H322M lung. Conditions: 10 µM unless noted.
For the next assay, the system named is HOP-62 NSCLC. Conditions: 10 µM unless noted.
Another assay concerns NCI-H460 lung. Conditions: 10 µM unless noted.
The subject of another assay is HOP-92 NSCLC. Conditions: 10 µM unless noted.
The subject of another assay is A549/ATCC NSCLC. Conditions: 10 µM unless noted.
In a further assay the test system is 786-0 renal. As to conditions: 10 µM unless noted.
For a further assay, the system named is COLO 205 colon. Conditions: 10 µM unless noted.
The next assay relates to DU-145 prostate. As to conditions: 10 µM unless noted.
In another assay the test system is K-562 leukemia. Conditions: 10 µM unless noted.
Another assay concerns MALME-3M melanoma. Conditions: 10 µM unless noted.
For a further assay, the system named is MDA-MB-231 breast. As to conditions: 10 µM unless noted.
Another assay relates to RXF 393 renal. As to conditions: 10 µM unless noted.
Another assay deals with SF-268 CNS. As to conditions: 10 µM unless noted.
In a further assay the test system is SF-295 CNS. As to conditions: 10 µM unless noted.
The test system of another assay is SF-539 CNS. As to conditions: 10 µM unless noted.
A further assay deals with UACC-257 melanoma. As to conditions: 10 µM unless noted.
Another assay concerns M14 melanoma. Conditions: 10 µM unless noted.
The subject of a further assay is NCI-H522 lung. As to conditions: 10 µM.

Turning to `Nc1c(C(=O)Nc2cccc(Cl)c2)sc2nc3c(cc12)C(O)CCC3` (stereo unspecified), the growth in the assay with NCI-H23 lung was 29.8%; with NCI-H322M lung it was 62.3%; in the assay with HOP-62 NSCLC it was 46.8%; in the assay on NCI-H460 lung, 11.2%; in the assay on HOP-92 NSCLC it was 13.6%; in the assay with A549/ATCC NSCLC, 24.7%. The growth in the assay with 786-0 renal was 53.3%; with COLO 205 colon, 5.9% (active); in the assay with DU-145 prostate it was 7.3% (active); with K-562 leukemia, 10.6%; in the assay on MALME-3M melanoma, 40.2%; with MDA-MB-231 breast, 42.6%. The growth was -25.4% (active) in the assay on RXF 393 renal; 50.2% in the assay on SF-268 CNS; 13.7% in the assay on SF-295 CNS; -24.9% (active) with SF-539 CNS; 66.1% in the assay on UACC-257 melanoma; 17.1% with M14 melanoma.
For the molecule `CN(C)CCCNc1nn2c(=O)c3ccccc3nc2c2ccccc12`, the growth is 54.1% in the assay on NCI-H23 lung; 61.9% in the assay on NCI-H322M lung; 47.5% in the assay on HOP-62 NSCLC; 19.9% with NCI-H460 lung; 23.3% in the assay with HOP-92 NSCLC; 24% in the assay on A549/ATCC NSCLC. For the same molecule, the growth with 786-0 renal was 59%; in the assay on COLO 205 colon it was 37.1%; in the assay with DU-145 prostate it was 81.4%; in the assay with K-562 leukemia it was 41%; in the assay on MALME-3M melanoma it was 66.4%; in the assay on MDA-MB-231 breast it was 77.1%. In addition, the growth with SF-268 CNS was 61%; with SF-295 CNS it was 47.9%; with SF-539 CNS, 41.2%; in the assay on M14 melanoma, 89.2%.
For the molecule `COc1cnc2c(c1)C(=O)c1c-2n(CCCNC2=NCCS2)c(=O)c2cc(F)ccc12`, the growth in the assay with NCI-H23 lung is 6.62% (active); in the assay with NCI-H322M lung, 46.6%; with HOP-62 NSCLC, 11.2%; with NCI-H460 lung, -43.8% (active); in the assay with HOP-92 NSCLC it was 50.9%; in the assay with A549/ATCC NSCLC, 9.29% (active). The growth was -90.5% (active) in the assay on 786-0 renal; 22.1% with COLO 205 colon; 14.9% in the assay with DU-145 prostate; -34.4% (active) in the assay on K-562 leukemia; 27.8% in the assay on MALME-3M melanoma; 51% in the assay with MDA-MB-231 breast. The growth was 35.1% in the assay on RXF 393 renal; 23.2% in the assay with SF-268 CNS; -5.74% (active) in the assay on SF-295 CNS; -13.2% (active) in the assay on SF-539 CNS; 21.8% in the assay on UACC-257 melanoma; 5.96% (active) in the assay on M14 melanoma.
For `COc1cc2c(cc1OC)C(=O)/C(=C/c1cccc(OCC(=O)c3ccccc3)c1)C2`, the growth was 90.8% in the assay on NCI-H23 lung; 75% with NCI-H322M lung; 105% in the assay with HOP-62 NSCLC; 90.4% in the assay with NCI-H460 lung; 40.9% with HOP-92 NSCLC; 91.2% in the assay with 786-0 renal. The growth in the assay on COLO 205 colon was 119%; with K-562 leukemia it was 43.8%; in the assay on MALME-3M melanoma it was 145%; in the assay with MDA-MB-231 breast it was 97.9%; with SF-268 CNS, 94.9%; with SF-295 CNS, 104%. Also, the growth is 78.2% in the assay with SF-539 CNS, 95.4% in the assay with UACC-257 melanoma and 96.3% in the assay on M14 melanoma.
`CCSc1nc(-c2cccs2)n2nc(-c3ccco3)cc2n1`: the growth is 95% in the assay on NCI-H23 lung; 116% in the assay on NCI-H322M lung; 101% in the assay on HOP-62 NSCLC; 104% with NCI-H460 lung; 71.3% in the assay on HOP-92 NSCLC; 91.8% in the assay on NCI-H522 lung. In addition, the growth is 113% with 786-0 renal; 123% with COLO 205 colon; 113% with DU-145 prostate; 100% in the assay on K-562 leukemia; 107% in the assay with MALME-3M melanoma; 91.6% with MDA-MB-231 breast. Also, the growth in the assay with RXF 393 renal was 107%; in the assay on SF-268 CNS, 102%; in the assay on SF-295 CNS it was 99.4%; with SF-539 CNS, 100%; in the assay with UACC-257 melanoma, 103%; with M14 melanoma it was 109%.
For the molecule `Clc1ccc2[nH]cc(-c3cncn3CCc3ccccc3)c2c1`, the growth with NCI-H23 lung is 45.6%; in the assay on NCI-H322M lung, 65.5%; in the assay with HOP-62 NSCLC, 50.8%; with HOP-92 NSCLC it was 28%; in the assay on A549/ATCC NSCLC, 59.7%; in the assay on 786-0 renal, 62.9%. The growth is 44.3% in the assay on COLO 205 colon; 80.9% in the assay with DU-145 prostate; 26.9% in the assay with K-562 leukemia; 43.8% in the assay on MALME-3M melanoma; 65.9% in the assay on MDA-MB-231 breast; 52.3% in the assay on RXF 393 renal. In addition, the growth in the assay on SF-268 CNS is 46.3%; with SF-295 CNS, 43.5%; with SF-539 CNS, 69.7%; with UACC-257 melanoma, 50.2%; in the assay on M14 melanoma, 68.6%.
For `O=c1sc2ncnc3ncn1c32`, the growth in the assay on NCI-H23 lung is 66.1%; in the assay with NCI-H322M lung, 77.9%; in the assay with HOP-62 NSCLC it was 41.8%; in the assay with HOP-92 NSCLC it was 50%; in the assay on A549/ATCC NSCLC it was 104%; in the assay on 786-0 renal it was 34.6%. The growth was 83.5% in the assay with COLO 205 colon; 33.6% in the assay on DU-145 prostate; 15.2% with K-562 leukemia; 73.6% in the assay with MALME-3M melanoma; 43.7% in the assay on MDA-MB-231 breast; 82% in the assay with SF-268 CNS. Further, the growth in the assay with SF-295 CNS is 38.4%; in the assay on SF-539 CNS it was 45.8%; with UACC-257 melanoma, 88.1%; in the assay on M14 melanoma, 14.5%.
Turning to `CNNc1ncnc2c1cnn2-c1ccc(S(N)(=O)=O)cc1`, the growth in the assay with NCI-H23 lung was 94.2%; in the assay with NCI-H322M lung it was 104%; in the assay on HOP-62 NSCLC, 85.6%; in the assay with NCI-H460 lung it was 117%; in the assay on HOP-92 NSCLC, 41.5%; with A549/ATCC NSCLC, 92.9%. For the same molecule, the growth was 91.7% in the assay with 786-0 renal; 120% with COLO 205 colon; 112% in the assay on DU-145 prostate; 78.3% in the assay on K-562 leukemia; 112% in the assay on MALME-3M melanoma; 89.5% in the assay on MDA-MB-231 breast. The growth was 16% in the assay on RXF 393 renal; 106% in the assay with SF-268 CNS; 84% in the assay with SF-295 CNS; 93.8% with SF-539 CNS; 89% with UACC-257 melanoma; 95% in the assay with M14 melanoma.
